40 molecules from PubChem BioAssay (EPA / NIEHS) can be followed below.

Inconclusive results are not listed. The source made the active and inactive calls. The calls were made as follows: active = hit-call score of the fitted dose curve at least 0.9, where 1 is the maximum; inconclusive = response in the unintended direction; inactive = score below 0.9.

Chain of human Peripheral-type Benzodiazepine Receptor (PBR), TSPO (gene 706) (P30536 whole entry, looked up): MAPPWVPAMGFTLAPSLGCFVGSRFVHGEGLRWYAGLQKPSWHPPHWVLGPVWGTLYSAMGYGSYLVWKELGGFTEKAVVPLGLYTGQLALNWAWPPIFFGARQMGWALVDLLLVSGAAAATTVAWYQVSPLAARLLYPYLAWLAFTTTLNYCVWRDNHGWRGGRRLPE

The target in the assay is human Peripheral-type Benzodiazepine Receptor (PBR), TSPO (gene 706) (UniProt P30536). Description: NVS_MP_hPBR: NovaScreen (NVS) Membrane Protein Assay for human Peripheral-type Benzodiazepine Receptor (PBR) (AID 2283331). As for the experimental part:
NVS_MP_hPBR is a biochemical, single-readout assay that uses extracted gene-proteins from Human colonic cell membranes in a tissue-based cell-free assay. Measurements were taken 1 hour after chemical dosing in a 48-well plate.NVS_MP_hPBR is one of one assay component(s) measured or calculated from the NVS_MP_hPBR assay. It is designed to make measurements of radioligand binding, a form of binding reporter, as detected with scintillation counting signals by Filter-based radiodetection technology.Data from the assay component NVS_MP_hPBR was analyzed into 1 assay endpoint. This assay endpoint, NVS_MP_hPBR, was analyzed in the positive analysis fitting direction relative to DMSO as the negative control and baseline of activity. Using a type of binding reporter, loss-of-signal activity can be used to understand changes in the binding as they relate to the gene TSPO. Furthermore, this assay endpoint can be referred to as a primary readout, because the performed assay has only produced 1 assay endpoint. To generalize the intended target to other relatable targets, this assay endpoint is annotated to the transporter intended target family, where the subfamily is cholesterol transporter.
Binding assays used specific radioligands (tritiated, iodinated) with non-radioactive competitive displacement ligands in agonist or antagonist protocols (as indicated) and various reference compounds and inhibitors to titrate specific binding to receptors and transporters. Most enzyme assays (CYPs, kinases, phosphatases, proteases, HDACs) used recombinant protein and specific substrates (fluorescence mostly, some colorimetric and radioactive) and inhibitors, followed by a biochemical separation of substrate and product. All assays for the biochemical HTS were initially run in duplicate at a single concentration (10 uM for CYP450 assays and 25 uM for all others). […] Each assay was run with positive and negative controls, and concurrent controls on every plate. The follow-up (secondary) screen tested active chemical-pairs in concentration series, as well as a few additional assays not tested in the primary screen, some selected negative inactives, and several cases re-run in the concentration series for confirmatory purposes.
As to `CCC(CC)Nc1c([N+](=O)[O-])cc(C)c(C)c1[N+](=O)[O-]`, the result was inactive.
With `CN(C)C(=O)Nc1cccc(C(F)(F)F)c1`, the AC50 (commonly the midpoint of the concentration-response curve, whichever way the signal moves) was 17.9 µM (active).
For `CC(C)[C@H](C(=O)O[C@H](C#N)c1cccc(Oc2ccccc2)c1)c1ccc(Cl)cc1`, the call was inactive.
In the case of `CC1(C(=O)Nc2ccc(O)c(Cl)c2Cl)CCCCC1`, the AC50 is 1.78 µM (active).
Turning to `CC(COc1ccc(Oc2ccccc2)cc1)Oc1ccccn1` (stereo not given), the call was inactive.
Same read-out and setting: the value for `CCOP(=S)(OCC)Oc1cc(C)nc(C(C)C)n1` was “inactive”.
Turning to `CCc1cccc(CC)c1N(COC)C(=O)CCl`, the AC50 was 11.1 µM (active).
For the molecule `CC(C1CC1)C(O)(Cn1cncn1)c1ccc(Cl)cc1` (stereo not given), the outcome was inactive.
Still for that read-out and setting: the same measure for `COc1ccc(C(=CC(=O)N2CCOCC2)c2ccc(Cl)cc2)cc1OC`: “inactive”; for `CCC(=NOC/C=C/Cl)C1=C(O)CC(C2CCOCC2)CC1=O` (stereo not given): “inactive”; for `S=C1NCCN1`: “inactive”.
As to `Cc1cc(C2CC2)nc(Nc2ccccc2)n1`, the AC50 is 25 µM (active).
Take `CCOP(=S)(OCC)Oc1ccc([N+](=O)[O-])cc1`: the molecule was classed as inactive.
As for `CCOP(=S)(OCC)Oc1ccc2c(C)c(Cl)c(=O)oc2c1`, the AC50 was 3.86 µM (active).
Turning to `CCCCOC(=O)c1ccccc1C(=O)O`, the molecule was called inactive.
Same read-out and setting: the value for `Nc1c(Cl)cc([N+](=O)[O-])cc1Cl` was “inactive”.
In the case of `CC(C)=CC1C(C(=O)OCN2C(=O)C3=C(CCCC3)C2=O)C1(C)C` (stereo not given), the AC50 is 13.5 µM (active).
On the same count and under the same terms, the same measure for `CN(C)[C@@H]1C(=O)C(C(N)=O)=C(O)[C@@]2(O)C(=O)C3=C(O)c4c(O)cccc4[C@@](C)(O)[C@H]3[C@H](O)[C@@H]12`: 12.9 µM (active).
Take `CNC(=O)ON=C(SC)C(=O)N(C)C`: the molecule was classed as inactive.
Consider `CCCCSP(=O)(SCCCC)SCCCC`, for which the concentration at half-maximal activity (AC50) is 17.9 µM (active).
As for `CNC(=O)ON=C(C)SC`, the outcome was inactive.
Turning to `CCCOCC(=Nc1ccc(Cl)cc1C(F)(F)F)n1ccnc1`, the AC50 is 8.63 µM (active).
As to `CCOC(=O)CC(SP(=O)(OC)OC)C(=O)OCC` (stereo not given), the molecule was classed as inactive.
As for `C#CCC1=C(C)C(OC(=O)C2C(C=C(C)C)C2(C)C)CC1=O` (stereo not given), the molecule was classed as inactive.
In the case of `CCCCN(CC)c1c([N+](=O)[O-])cc(C(F)(F)F)cc1[N+](=O)[O-]`, the outcome was inactive.
Take `CCC(=O)Nc1ccc(Cl)c(Cl)c1`: the AC50 was 15.6 µM (active).
Same read-out and setting: the same measure for `CCc1cccc(C)c1N(C(=O)CCl)C(C)COC` (stereo not given): 9.23 µM (active); for `CNc1cnn(-c2cccc(C(F)(F)F)c2)c(=O)c1Cl`: 5.75 µM (active); for `CCCSP(=O)(OCC)Oc1ccc(Br)cc1Cl` (stereo not given): 3.16 µM (active).
For `CC1=NNC(=O)N(/N=C/c2cccnc2)C1`, the molecule was called inactive.
On to `CCOP(=S)(OCC)SCCSCC`, for which the molecule was classed as inactive.
Regarding `CCCSP(=O)(OCC)SCCC`, the AC50 is 17.7 µM (active).
`COP(=O)(NC(C)=O)SC` (stereo not given): the result was inactive.
The same measure, in the same setting: the value for `CCOP(=S)(Oc1cnc(C(C)(C)C)nc1)OC(C)C` (stereo not given) was “inactive”.
As to `C#CC(C)(C)NC(=O)c1cc(Cl)cc(Cl)c1`, the AC50 was 1.47 µM (active).
Turning to `CCOP(=O)(OCC)Oc1cc(C)nc(C(C)C)n1`, the outcome was inactive.
Take `FC(F)C(F)(F)OCC(Cn1cncn1)c1ccc(Cl)cc1Cl` (stereo not given): the AC50 is 19.4 µM (active).
Same read-out and setting: the same measure for `C[Si](Cn1cncn1)(c1ccc(F)cc1)c1ccc(F)cc1`: 25 µM (active).
On to `C=C(C)[C@H]1Cc2c(ccc3c2O[C@@H]2COc4cc(OC)c(OC)cc4[C@@H]2C3=O)O1`, for which the result was inactive.
Consider `CON=C(C(=O)OC)c1ccccc1CON=C(C)c1cccc(C(F)(F)F)c1`, for which the AC50 is 1.06 µM (active).
